NOMO-1 viab: NOMO-1 AML cell viability reduction, primary screen, STK33 inhibitor project, CellTiter-Glo luminescence. NOMO-1 AML viability, 72 h. inhibition, % (no concentration beside the values). hit rate 7.5% among 37,000; in the data active = inhibition above about 80%; inconclusive = no clear call, values can overlap the other calls
Hedgehog inh: Hedgehog pathway signaling inhibitors, primary screen, luminescence, Shh-LIGHT2 cells, Gli-luciferase. hit rate 2.1% among 22,000. inhibition, % (concentration not given with the values). Shh-LIGHT2 Gli-luciferase reporter, 30 h;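 active = mean inhibition across valid replicates above about 65%, limit read from the data; inconclusive = mean under the limit, yet half or more replicates past it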;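 also: pathway switched on by Shh-conditioned medium diluted 1 in 25 in low serum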
PD-1 reversal: activators reversing PD-1 mediated T-cell inhibition, primary screen, luminescence, primary human CD4 T cells, PD-L1 beads; CellTiter-Glo 96 h; activation, % (test concentration not listed); 29,000 tested, under 10 active; AID 2316, 2010; call rule not given here;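 also: 0% = median vehicle wells and 100% = positive control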
Numbers without * were called inactive; ? = inconclusive; / = no result given. Most compounds without a hit are left out; they make up all but 7.7% or so of the library.

SMILES	NOMO-1 viab	Hedgehog inh	PD-1 reversal
CCC(C)NC(=O)c1ccc(N(CC)CC)cc1 (configuration not stated)	28	-64	1
Cc1cc(C)c(NC(=O)CN(C)S(=O)(=O)c2ccccc2)c(C)c1	36	/	0
Cc1ccc([N+](=O)[O-])cc1NC(=O)C1(c2ccccc2)CCN(S(=O)(=O)c2ccccc2)CC1	30	/	-5
C[C@H]1CN([C@@H](C)CO)C(=O)c2cccc(NC(=O)c3ccc(-c4nccs4)cc3)c2O[C@H]1CN(C)Cc1ccncc1	12	29	/
C[C@@H]1CN([C@@H](C)CO)C(=O)c2cc(NC(=O)Nc3ccc(F)cc3)ccc2O[C@H]1CN(C)Cc1ccc(Cl)c(Cl)c1	125*	/	0
COc1ccc([N+](=O)[O-])cc1NC(=O)CS(=O)(=O)Cc1ccccc1	-17	/	1
O=C(N[C@H](COC(=O)[C@H](Cc1ccccc1)NC(=O)c1ccccc1)Cc1ccccc1)c1ccccc1	?	-9	-1
O=C(COc1ccc(Cl)cc1Cl)Nc1ccc(O)c(-c2nc3ccccc3s2)c1	103*	/	0
C[C@@H]1CN([C@@H](C)CO)C(=O)Cc2cc(NC(=O)Nc3ccccc3)ccc2O[C@@H]1CN(C)Cc1ccccc1	23	-5	1
COc1ccc(S(=O)(=O)Nc2ccc3c(c2)C(=O)N([C@H](C)CO)C[C@H](C)[C@H](CN(C)Cc2ccc(Cl)c(Cl)c2)O3)cc1	73	16	-1
Cc1ccc(S(=O)(=O)NC(C)C(=O)Nc2cc(C(F)(F)F)ccc2Cl)cc1 (configuration not stated)	19	/	0
COc1ccc(OCC(=O)Nc2cc(OC)ccc2NC(=O)c2ccco2)cc1	-13	/	/
N#Cc1ccccc1CSc1nc2ccc(NC(=O)c3ccc(F)cc3)cc2s1	30	/	/
C[C@H](CO)N1C[C@H](C)[C@@H](CN(C)Cc2ccc(Oc3ccccc3)cc2)Oc2ccc(NS(=O)(=O)c3ccccc3)cc2C1=O	55	/	-4
N#Cc1c(NC(=O)c2ccc(COc3ccccc3Cl)o2)sc2c1CCCC2	37	/	3
Cc1noc(C)c1S(=O)(=O)Nc1ccc2c(c1)CC(=O)N([C@@H](C)CO)C[C@H](C)[C@@H](CN(C)C(=O)Nc1ccc(C(F)(F)F)cc1)O2	13	?	/
CC(C)(C)c1ccc(SCC(O)CSc2nc3c(cc2C#N)CCCC3)cc1 (configuration not stated)	25	/	2
CC(NS(=O)(=O)c1cc(Cl)ccc1Cl)C(=O)Nc1cccc([N+](=O)[O-])c1 (configuration not stated)	13	/	/
COC(=O)C(O)(c1ccc(NC(=S)NC(=O)c2ccc(Cl)cc2Cl)c(OC)c1)C(F)(F)F (configuration not stated)	124*	/	-6
O=C(/C=C/Oc1ccc(Cl)cc1)c1ccc(Br)cc1	117*	14	-2
C=C(C)[C@@H]1Cc2c(ccc3c2O[C@H]2COc4cc(OC)c(OC)cc4[C@@]2(O)C3=O)O1	117*	45	-3
CN(C)c1nc(OCC(=O)Nc2ccc(Cl)cc2)nc(N(C)C)n1	39	/	-2
C[C@@H]1CN([C@H](C)CO)C(=O)c2cccc(NC(=O)Nc3cccc4ccccc34)c2O[C@@H]1CN(C)Cc1ccc(C(=O)O)cc1	6	-8	2
O=C(COc1ccccc1Cl)Nc1ccccc1NC(=O)c1ccco1	-5	/	/
Cc1ccc(S(=O)(=O)Nc2ccc3c(c2)C(=O)N([C@H](C)CO)C[C@H](C)[C@H](CN(C)S(=O)(=O)c2ccc(C)cc2)OCCCC[C@@H](C)O3)cc1	95*	/	-2
SMILES	NOMO-1 viab	Hedgehog inh	PD-1 reversal
Clc1ccc(C2=NN=C(N3CCCC3)SC2)cc1	99*	/	-5
C[C@H](CO)N1C[C@H](C)[C@H](CN(C)S(=O)(=O)c2ccc(F)cc2)Oc2c(NC(=O)C3CC3)cccc2C1=O	-3	103*	1
C[C@@H]1CCCCO[C@@H](CN(C)S(=O)(=O)c2ccc(F)cc2)[C@@H](C)CN([C@H](C)CO)C(=O)c2cc(NS(=O)(=O)c3ccc(Cl)cc3)ccc2O1	112*	-53	-9
Fc1cc(F)c(NC(=S)N2CCOCC2)c(F)c1	-17	-26	1
CC(=O)Nc1cccc(-c2nn3c(C)nnc3s2)c1	25	35	1
Cc1ccc(S(=O)(=O)N2C(=O)CCC2C(=O)Nc2ccc(Cl)c(C(F)(F)F)c2)cc1 (configuration not stated)	-6	/	/
C[C@@H]1CN([C@@H](C)CO)C(=O)c2cc(NC(=O)Cc3cn(C)c4ccccc34)ccc2O[C@@H]1CN(C)Cc1ccc(-c2ccccc2)cc1	113*	/	/
C=CCC1C(=O)N(S(=O)(=O)c2ccc(Cl)cc2)N=C1CCC (configuration not stated)	110*	?	-5
CCOC(=O)c1c(CNC(C)C)oc2ccc(OC)cc12	12	22	0
Cc1ccc(S(=O)(=O)N(C)C[C@@H]2Oc3c(NC(=O)NC4CCCCC4)cccc3C(=O)N([C@@H](C)CO)C[C@@H]2C)cc1	26	100*	/
Nc1cc2ncnc(Nc3cccc(Br)c3)c2cc1N	12	-38	-1
O=c1c(Cl)c(NCc2ccco2)cnn1-c1ccccc1	19	-6	6
CSc1nc2sc3c(c2c2nnc(SCC(=O)Nc4ccccc4)n12)CCC3	129*	/	-4
CCOC(=O)Cn1c(C)c(Sc2ccccc2)c2ccccc21	13	/	-2
C[C@H]1CN([C@@H](C)CO)C(=O)Cc2cc(NC(=O)Nc3ccc(F)cc3)ccc2O[C@@H]1CN(C)Cc1ccc(-c2ccccc2)cc1	106*	-68	3
CCCC1=NN(C(=O)/C=C/c2cccs2)C(=O)C1Cc1c(F)cccc1Cl (configuration not stated)	52	/	-1
COc1ccc(S(=O)(=O)N(C)C[C@H]2Oc3ccc(NC(=O)NC4CCCCC4)cc3CC(=O)N([C@@H](C)CO)C[C@H]2C)cc1	-5	10	/
CCC(=O)O[C@@H]1CC(=O)O[C@H](C)C/C=C\C=C\[C@@H](O)[C@H](C)C[C@H](CC=O)[C@H](OC2O[C@H](C)[C@@H](O[C@H]3C[C@@](C)(O)[C@@H](OC(=O)CC)[C@H](C)O3)[C@H](N(C)C)[C@H]2O)[C@H]1OC (some centres not stated)	-8	-137	3
CCOC(=O)Cc1c(SC)c2ccccc2n1C	-9	-4	0
C[C@@H]1CN([C@@H](C)CO)C(=O)c2cc(NS(=O)(=O)c3ccccc3)ccc2O[C@H]1CN(C)Cc1ccc(-c2ccccc2)cc1	49	/	0
S=C(NC1CCCCC1)Sc1ccc(Cl)cc1	122*	36	-1
O=C(CSc1nc(-c2ccccc2)cc(C(F)(F)F)n1)c1ccc(Br)cc1	16	/	0
C[C@@H]1CN([C@H](C)CO)C(=O)c2cccc(N(C)C)c2O[C@H]1CN(C)Cc1ccc(-c2ccccc2)cc1	86*	-59	-8
COc1ccc(-c2nnc(SCc3ccc([N+](=O)[O-])c(OC)c3)n2-c2ccccc2)cc1	41	/	-1
C[C@H]1CN([C@@H](C)CO)C(=O)Cc2cc(NC(=O)CCCCCC(=O)Nc3ccccc3N)ccc2O[C@@H]1CN(C)Cc1ccc(C(F)(F)F)cc1	106*	/	1
COc1ccc(NC(=O)c2ccco2)cc1NC(=S)NC(=O)c1ccc(-c2cccc(Cl)c2)o1	75	/	-8
CC1(C)Cc2c(sc(NC(=O)C(c3ccccc3)c3ccccc3)c2C#N)CO1	51	20	1
COc1ccccc1NC(=O)CN1C(=O)C2C3CCC(C3)C2C1=O (configuration not stated)	10	/	-2

Screening results: PubChem, Broad Institute
